Bioassay records: PubChem, National Center for Advancing Translational Sciences (NCATS)
Most compounds without a hit are left out; they make up all but 10% or so of the library.
ALDH1A1 inh – inhibitors of human aldehyde dehydrogenase 1A1; P00352; Purified ALDH1A1, NADH fluorescence, propionaldehyde substrate; Potency, µM (highest dose often 75.3 µM), without a hit: top-dose activity, negative = inhibition, most hits filed as inhibitors; 7.3% of 220,000 active;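 further: potency means the concentration at half of the fitted maximal effect; plate controls were no enzyme wells and a reference inhibitor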
Target sequence (P00352 whole entry, looked up): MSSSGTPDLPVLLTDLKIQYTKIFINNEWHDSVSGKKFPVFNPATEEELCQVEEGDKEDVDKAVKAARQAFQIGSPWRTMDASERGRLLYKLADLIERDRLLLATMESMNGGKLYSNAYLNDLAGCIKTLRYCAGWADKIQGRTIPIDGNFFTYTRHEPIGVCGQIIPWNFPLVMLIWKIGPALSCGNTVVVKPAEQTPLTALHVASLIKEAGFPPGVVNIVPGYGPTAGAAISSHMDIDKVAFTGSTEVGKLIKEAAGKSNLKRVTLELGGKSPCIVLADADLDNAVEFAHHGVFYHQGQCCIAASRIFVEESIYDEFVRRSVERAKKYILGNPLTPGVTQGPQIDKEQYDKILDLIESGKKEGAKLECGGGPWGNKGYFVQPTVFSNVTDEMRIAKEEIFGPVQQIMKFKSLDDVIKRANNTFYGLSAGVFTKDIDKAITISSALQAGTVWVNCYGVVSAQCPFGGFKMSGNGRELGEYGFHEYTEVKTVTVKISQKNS
HPGD inh – HPGD (human) dehydrogenase inhibition; P15428; purified HPGD, NADH fluorescence kinetic, PGE2 substrate; Potency, µM, without a hit: top-dose activity change, negative = inhibition, usual class: inhibitors; 4.3% of 150,000 active; AID 894; further: potency means the concentration at half of the fitted maximal effect
Target sequence (P15428 whole entry, looked up): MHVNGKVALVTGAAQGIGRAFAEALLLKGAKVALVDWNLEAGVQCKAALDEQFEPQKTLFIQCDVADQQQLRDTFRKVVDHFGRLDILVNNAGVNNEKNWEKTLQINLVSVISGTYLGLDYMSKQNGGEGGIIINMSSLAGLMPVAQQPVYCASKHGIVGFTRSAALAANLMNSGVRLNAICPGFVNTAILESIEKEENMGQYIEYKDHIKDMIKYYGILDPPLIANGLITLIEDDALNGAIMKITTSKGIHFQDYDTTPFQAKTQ
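NADH formation kinetics: reaction with 30 uM PGE2 and 1 mM NAD+ (final), 20 nM enzyme, Tris-HCl pH 8 with Tween 20, after 15 min compound preincubation at room temperature. Fluorescence change, last versus first of five reads.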
Lamin A splicing – LMNA splicing modulation. HeLa LMNA splicing GFP/RFP minigene ratio, 48 h. Potency, µM (top dose mostly 46.1 µM), for inactives: at the top dose ratio change, negative = inhibition, usual class: inhibitors. 0.01% of 200,000 active; active means well fitted inhibition curve with a large enough effect in the signal ratio, with a control signal flat, not every such curve was filed as active; inconclusive means small, poorly fitted or top-dose-only effect, or effect the other way, or a change in a side signal; the % refers to the signal ratio; further: potency means the concentration at half of the fitted maximal effect
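S3 HeLa cells stably expressing lamin A-EGFP splicing minigene plus DsRed2, 600 cells/well, 48 h compound exposure at 37C. Laser-scanning cytometry; analysed as GFP (500-530 nm)/RFP (575-640 nm) total intensity ratio; 0.5% DMSO vehicle.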
PNC assembly inh – inhibitors of perinucleolar compartment assembly; activity change (PNC), negative = inhibition, % at 10 µM; PC3M PTB-GFP, PNC prevalence imaging, 16 h; hits give low values; 3.1% of 140,000 active;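 active means readout at or below -70, meaning at least 70% loss of cells showing the perinucleolar compartment, a nuclear body marking cancer cells; inconclusive means readout between -30 and a set limit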;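 further: plate controls were DMSO wells for no effect and camptothecin positive control wells for full effect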
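Compounds are pinned in duplicate onto adhered PC3M cells stably expressing GFP-tagged PTB and incubated 16 h at 37 C. Cells are then fixed, nuclei stained with Hoechst, and PNC-positive cells counted.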
KinaseGlo FLuc – counter-screen: inhibitors of Kinase-Glo firefly luciferase. Q27757. Kinase-Glo luciferase, ATP luminescence, 8 min. Potency, µM (titrated, usually from 38.3 µM), for inactives: top-dose activity change, negative = inhibition, usual class: inhibitors. 0.28% of 200,000 active; active means well fitted inhibition curve with a large enough effect; inconclusive means small, poorly fitted or top-dose-only effect; further: potency means the concentration at half of the fitted maximal effect; nearly all actives have a fitted effect of over 60% in size
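Inhibition of Kinase-Glo luciferase light generation was assessed at 10 uM ATP in pH 7.2 imidazole buffer, with luminescence measured after eight minutes at ambient temperature.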
* hit, by the source's call; ? = inconclusive; . = no result shown; [ ] = dose if it differs, or a comment. Unless noted, the call rests on the fitted dose curve; in most records, active means well fitted inhibition curve with a large enough effect (not every such curve was filed as active); inconclusive means small, poorly fitted or top-dose-only effect, or another doubt; inactive means no such curve, though single readings can be large or run the other way. Unless noted, on the % scale 0 is the no-effect control and ±100 the full control effect.

SMILES | ALDH1A1 inh | HPGD inh | Lamin A splicing | PNC assembly inh | KinaseGlo FLuc
CC(C)Cc1nn2c(=O)cc(COC(=O)c3cccc(NC(=O)c4cccs4)c3)nc2s1 | . | . | 16%[46 µM] | . | .
Cc1ccc(-n2nc3c([n+]2[O-])CCc2nonc2-3)cc1 | ? | . | . | . | 0%
COc1cc(CC(=O)Nc2ccccc2N2CCOCC2)cc(OC)c1OC | -9% | . | ? | . | -2%
COc1cccc(C(c2c(C)[nH]n(-c3ccccc3)c2=O)c2c(C)[nH]n(-c3ccccc3)c2=O)c1OC | 3.5µM* | 22µM* | -14% | 6 | 0%
O=C(NCCc1nc2ccccc2[nH]1)c1ccc([N+](=O)[O-])cc1 | 5% | . | . | . | .
O=C(CSc1oc(-c2ccc(F)cc2)nc1S(=O)(=O)c1ccccc1)NCC1CCCO1 (stereo not given) | -7% | -25% | -2% | -119* | 1%
COc1cc(C(=O)N2CCN(c3ccc(C)cc3C)CC2)cc(OC)c1OC | 4% | -12% | ? | -119* | 0%
Cn1cc(/C=C2\SC(=O)NC2=S)c2ccccc21 | 1.4µM* | . | . | . | -5%
CNC1=C(Cl)C(=O)c2ccncc2C1=O | -8% | -3% | . | . | -10%
CCOc1ccc(N2CC(NC(=O)c3cc4ccccc4o3)CC2=O)cc1 (stereo not given) | . | . | 11%[46 µM] | . | .
Cc1ccc(NC(=O)Cc2c(C(=O)O)c(C)cn2C)cc1Cl | . | . | 12%[46 µM] | . | .
CC(C)C[C@@H](NC(=O)[C@@H](O)[C@H](N)Cc1ccccc1)C(=O)O | 7% | -6% | . | . | 1%[39.9 µM]
O=C(CCN1CCC(c2ccccc2)C1)c1ccccc1 (stereo not given) | 1.4µM* | -22% | ? | 54 | -5%
N/C(Cc1cccc2ccccc12)=N\OC(=O)Cc1cccs1 | ? | 28µM* | ? | -21 | -9%
CCOCCCNC(=O)c1ccc(N2CCOCC2)c(NS(=O)(=O)c2ccc(OC)cc2)c1 | 2.5µM* | . | . | . | 7%
Cc1cccc(C(=O)Nc2scc(CC(C)C)c2C(=O)O)c1 | ? | 16µM* | ? | -98* | 1%
CC(C)C(=O)N1CCc2cc(-c3csc(N)n3)ccc21 | 14µM* | 20µM* | 7% | 45 | 0%
O=C(Cn1nnc(-c2ccc(Cl)cc2)n1)NCCC1=CCCCC1 | -6% | -1% | -5% | 0 | -1%
Cc1ccc(C)c(NC(=O)CSc2nccn2-c2cccc(C)c2C)c1 | . | . | -23%[46 µM] | . | .
Cc1ccc(SCCC(=O)N2CCCC2)cc1 | ? | 14µM* | ? | ? | -2%
OCCN[C@@H]1c2cc(Cl)ccc2-c2c(Cl)cc(Cl)cc21 | 4%[13.5 µM] | 4% | . | . | -1%[7.66 µM]
CCCCc1ccc(NC(=O)C2CCCO2)cc1 (stereo not given) | 1% | 16µM* | -7% | 19 | -2%
Cn1c(C(=O)NCc2ccccc2)cc2oc3ccccc3c21 | ? | ? | ? | -106* | -5%
CC(C)(C)Nc1oc(-c2ccccc2)nc1-c1cccc2ccccc12 | ? | -8% | . | . | 1%
COc1ccc(N2C(=O)C3CCCN3C2c2ccccc2Cl)cc1 (stereo not given) | 10µM* | -20% | -3% | ? | 2%
SMILES | ALDH1A1 inh | HPGD inh | Lamin A splicing | PNC assembly inh | KinaseGlo FLuc
CCOC(=O)C1Cn2c(nc3c(c2=O)C(C)(C)Cc2ccccc2-3)S1 (stereo not given) | ? | ? | -6% | -22 | -2%
O=Cc1ccc(-n2cc(C=O)c3ccccc32)cc1 | 11µM* | . | 11%[46 µM] | . | -1%
O=C(NCC1CCCO1)c1ccccc1-c1nc(-c2ccc(Cl)cc2)no1 (stereo not given) | -5% | 0% | -13% | 13 | 2%
O=C1N=C(N2CCOCC2)S/C1=C/c1ccc(-c2ccccc2Cl)o1 | -10% | -18% | -8% | -15 | 3%
CCN1C(=O)/C(=C/c2cc(C)n(C)c2C)SC1=Nc1ccc(OC)cc1 | 1.3µM* | -14% | 3% | ? | 14%
COc1ccc(OC)c(C(=O)CSc2nnc(Cc3cccs3)n2C)c1 | 22µM* | -21% | 10% | ? | 1%
COC(=O)NC(/C=C/c1ccco1)[C@@]1(C(=O)OC)CCCC1=O (stereo not given in full) | -9%[13.5 µM] | . | . | . | .
O=S(=O)(c1ccc(F)cc1)c1nc(-c2ccco2)oc1Nc1ccccc1 | ? | -13% | -13% | ? | -4%
Cc1nnc(SCC(=O)N2CC(=O)Nc3ccccc32)n1C | 6% | -3% | 13% | 8 | -4%
COc1ccc(CCNC(=O)c2ccc3c(c2)N(Cc2ccc(Cl)cc2)C(=O)c2ccccc2S3)cc1OC | . | . | -18%[46 µM] | . | .
O=C(Nc1ccc(F)cc1)C(c1ccccc1)N1CCN(C(=O)c2ccco2)CC1 (stereo not given) | 5µM* | -18% | 1% | 36 | 0%
O=C1OC(/C(=C\Nc2ccc(F)cc2F)[N+](=O)[O-])c2ccccc21 (stereo not given) | ? | . | . | . | 0%
CCCCC(=O)Nc1ccc2c(c1)nc1n2CCSC1 | 18µM* | 32µM* | 4% | -18 | -14%
Cc1c(C(=O)N2CCOCC2)sc(NC(=O)c2ccc3c(c2)OCO3)c1C#N | -7% | ? | -3% | -27 | -1%
COc1ccc(S(=O)(=O)Nc2ccccc2C(=O)NC(C)C)cc1OC | -9% | -24% | -2% | -124* | 1%
Cc1cc(Cl)c(S(=O)(=O)NCc2ccccc2)cc1OCC(N)=O | -5% | -4% | 7% | -113* | 7%
C=CCn1c(CCNC(=O)c2cccs2)nnc1SCC(=O)Nc1cccc(Cl)c1C | 10µM* | -20% | 9% | ? | 9%
O=C(OC1CCOC1=O)c1ccc(N2CCCC2)c([N+](=O)[O-])c1 (stereo not given) | 14µM* | . | 12%[46 µM] | . | 5%
Cc1cccc(N(CC(=O)N/N=C/c2ccc(OCC(=O)NCc3ccco3)cc2)S(C)(=O)=O)c1C | -13% | 25µM* | 7% | ? | 7%
COc1ccc(Oc2ncc3nc(C)c(=O)n(Cc4ccc(F)cc4)c3n2)cc1 | 25µM* | -19% | . | . | -1%
COC(=O)c1c(NC(=O)c2ccccc2N(C)S(=O)(=O)c2ccccc2)sc2c1CCCC2 | ? | ? | ? | -108* | 5%
CC(=O)Oc1ccc2c(c1)CCC1C2CC[C@]2(C)C(=O)CCC12 (stereo not given in full) | 6% | -2% | . | . | -3%
COc1cc(NC(=O)C2=C(N3CCOCC3)/C(=C/c3ccc(Cl)cc3)CC2)cc(OC)c1OC | 1% | -25% | -7% | ? | -2%
CCCOc1ccc(CC(=O)NNC(=S)Nc2ccccc2)cc1Br | 18µM* | ? | ? | 0 | 2%
COc1ccccc1-c1nn2c(-c3ccccc3Cl)nnc2s1 | -11% | -11% | 6% | -25 | 3%
O=C(CSC1CC(=O)N(CCc2ccccc2)C1=O)Nc1ccc(Br)cc1 (stereo not given) | -7% | 0% | 16% | 23 | 0%
Nn1c(Cc2cccc3ccccc23)nnc1SCc1c(F)cccc1Cl | 3% | 22µM* | -5% | -23 | 11%
COc1ccc(C(=O)Nc2ccccc2N2CCCCC2)cc1[N+](=O)[O-] | ? | . | 11%[46 µM] | . | 2%
COC(=O)c1ccc(C(/C=C/[C@@H](C)C(=O)NCc2cc(C)n(C)n2)NC(=O)OCc2ccccc2)cc1 (stereo not given in full) | ? | -17% | . | . | -3%
